Measurements published in PubChem BioAssay AID463173 (ICCB-Longwood Screening Facility, Harvard Medical School, 2010).
The whole screen tested about 52,000 compounds, of which about 1,700 (3.3%) were called active. The entries come from a sample that favours actives as a whole. Values without a mark were called inactive. Cut-off read from the data, not from the text of the source: active = survival mostly below about 52% (no sharp cut-off); inactive = mostly above about 56%.

What follows are compounds tested on Wild type (assay: S. aureus survival, RN4220 and DeltatarO strains – OD600, teichoic acid synthesis inhibitors, primary screen (AID 463173)). Details: S. aureus RN4220 wild type/DeltatarO growth, OD600, 18 h, active compounds read low, screened at 18.75 µg/mL (by protocol).
Work on `CCOC(=O)c1cnn(Cc2ccccc2)c1N` yielded a survival of 104%.
In the case of `Cc1ccc(CNC(=O)c2cc(S(=O)(=O)N3CCCCCC3)cn2C)cc1`, the survival is reported as 81%.
With `COC(=O)c1ccc(NS(=O)(=O)c2ccc3[nH]c4c(c3c2)CCCC4)cc1` the survival was 1% (active).
`O=C(COc1ccc(Cl)cc1)Nc1nnc(S(=O)(=O)N2CCc3ccccc32)s1` was tested, and the survival was 12% (active).
For `COc1ccc(CCC(=O)NCc2ccc3c(c2)CCN3C(=O)c2ccc(Cl)cc2)cc1`, the survival was 80%.
In the case of `CC(=O)c1cccc(Nc2nc(-c3cccc(C)c3)nc3ccccc23)c1`, the survival is reported as 31%.
For `Cc1cccc(N2CCN(C(=O)c3noc4c3COc3ccc(C)cc3-4)CC2C)c1` (stereo not given), the survival was 80%.
In the case of `O=S(=O)(Nc1nc2n(n1)C(c1ccc(F)cc1)C=C(c1ccccc1)N2)c1ccc(Cl)cc1` (stereo not given), the survival is reported as 14% (active).
`CCOc1ccc(-c2cc(C(=O)NCCc3ccccc3)c3c(-c4ccc(C)cc4)[nH]nc3n2)cc1` was tested, and the survival was 128%.
`COc1cccc(-n2c(=O)c3c(C)c(C(=O)N(C)C)sc3n(Cc3ccc(F)cc3Cl)c2=O)c1` showed a survival of 83%.
Work on `Cc1ccc(OCCCn2c(C3CC(=O)N(c4cccc(Cl)c4)C3)nc3ccccc32)c(C)c1` (stereo not given) yielded a survival of 90%.
For `O=C(CSc1nc2c([nH]c3ccccc32)c(=O)n1-c1ccccc1)Nc1cccc(C(F)(F)F)c1`, the survival was -6% (active).
With `COc1ccc(C)cc1NS(=O)(=O)c1c(C(=O)N2CCC(C)CC2)c(C)n(C)c1C` the survival was 85%.
With `CCCCC(CC)Cn1c(Oc2ccccc2)nc2c1c(=O)n(C)c(=O)n2C` (stereo not given) the survival was -2% (active).
Compound `COc1cc2ncc3c(-c4ccccc4)nn(CC(=O)NC4CCCCC4)c3c2cc1OC` has a survival of 79%.
For `Cc1ccc(NC(=O)NCC2CCN(Cc3cccc(Cl)c3)CC2)cc1Cl`, the survival was -6% (active).
`Cc1ccc(Cl)cc1N1CCN(C(=O)c2ccc3nc(N4CCC(C)CC4)sc3c2)CC1` was tested, and the survival was 16%.
`O=C(NCCc1ccccc1)c1ccc2c(c1)N(Cc1ccc(F)cc1)C(=O)CS2` was tested, and the survival was 88%.
`CC(=O)c1cccc(NC(=O)CN2C(=O)CCc3cc(S(=O)(=O)N4CCCCC4)ccc32)c1` showed a survival of 82%.
In the case of `Cc1cc(NC(=O)c2ccccc2Cl)ccc1NC(=O)c1ccccc1`, the survival is reported as 85%.
Work on `CC(C)S(=O)(=O)c1oc(-c2ccc(F)cc2)nc1S(=O)(=O)c1ccccc1` yielded a survival of 23%.
For `CCOC(=O)c1cnc2ccc(C)cc2c1Nc1ccc(N(CC)CC)cc1`, the survival was -2% (active).
`Fc1ccc(NCc2nnc3n2CCCCC3)cc1Cl` gave a survival of 66%.
`COc1ccccc1C(=O)Nc1sc(Nc2ccccc2)nc1C(N)=O` gave a survival of 146%.
`COc1ccccc1OCc1ccc(C(=O)NCc2ccncc2)o1` was tested, and the survival was 116%.
For `Cc1ccc(C2CCN(C(=O)Nc3ccc(Cl)c(Cl)c3)C2)cc1` (stereo not given), the survival was -3% (active).
In the case of `Cc1ccc2nc(-c3ccccn3)c(Nc3ccccc3C)n2c1`, the survival is reported as 18% (active).
`C=CCNC(=O)Nc1c[nH]c2ccccc2c1=O` gave a survival of 111%.
Work on `CC(=O)c1cc(-c2ccccc2)n(CCC(=O)Nc2ccc(C)cc2C)c1C` yielded a survival of 85%.
`Cc1ccc(-n2c(SCCC(C)C)nc3sc4c(c3c2=O)CC(C)(C)OC4)cc1` was tested, and the survival was 76%.
`Oc1c(C(c2ccccc2Cl)N2CCCC2)sc2nc(-c3ccco3)nn12` (stereo not given) showed a survival of 82%.
`CCOc1ccc(C(c2c(O)cc(C)n(Cc3ccco3)c2=O)N2CCN(C)CC2)cc1` (stereo not given) was tested, and the survival was 66%.
Work on `O=c1cc(-c2ccc(F)cc2)nc(SCc2nc(-c3ccccc3Cl)no2)[nH]1` yielded a survival of 121%.
`COc1cc(C2c3c(-c4c(C)cc(C)cc4O)n[nH]c3C(=O)N2Cc2ccco2)cc(OC)c1OC` (stereo not given) gave a survival of 98%.
In the case of `Cc1ccc(C)c(Cn2c(-c3cccs3)nc3ccccc32)c1`, the survival is reported as 8% (active).
With `Cc1cccc(OCCCCn2c(C3CC(=O)N(c4ccc(C)cc4C)C3)nc3ccccc32)c1` (stereo not given) the survival was 18%.
In the case of `O=c1cc(O)n(-c2ccccc2)c(=S)[nH]1`, the survival is reported as 99%.
Compound `O=C(Nc1noc2ccccc12)c1ccc(F)cc1` has a survival of 78%.
Compound `Cc1cccc(Oc2coc3cc(OCC(=O)NC4CCCCC4)ccc3c2=O)c1` has a survival of 80%.
With `COc1ccccc1-c1nnc(SCC(=O)c2ccc(Cl)cc2)n1-c1ccccc1` the survival was 0% (active).
Compound `O=C(CSc1n[nH]c(-c2ccc(F)cc2)n1)NCCc1ccccc1` has a survival of 120%.
With `CCCc1cc(=O)[nH]c2nnc(SC(C)CC)n12` (stereo not given) the survival was 80%.
`CC(C)Oc1ccc(CNC(=O)c2ccccc2NC(=O)c2nsc3ccccc23)cc1` gave a survival of 124%.
Compound `Fc1ccc(N2CCN(c3ncnc4c3nc3n4CCCCC3)CC2)cc1` has a survival of 55%.
`Cc1ccc(Nc2ncccc2C(=O)NC2CCCCC2)cc1` was tested, and the survival was 110%.
Compound `COc1cc(C(=O)N(Cc2cccnc2)c2nc3cc(C)c(C)cc3s2)cc(OC)c1OC` has a survival of 22%.
In the case of `O=C(O)CCCn1c(=O)oc2ccccc21`, the survival is reported as 99%.
`COc1ccc(C)cc1Nc1c2c(nc3nc(-c4cccs4)nn13)CCCC2` showed a survival of 63%.
Work on `COc1ccc2c(c1)c1c(c(=O)n(-c3ccccc3C)c(=O)n1C)n2C` yielded a survival of 81%.
In the case of `Cc1ccc(NC(=O)Nc2nnc(N(C)Cc3ccccc3)s2)cc1`, the survival is reported as 101%.
For `Cc1ccc2ccc(C(Nc3ccccn3)c3ccccc3)c(O)c2n1` (stereo not given), the survival was 69%.
With `Cc1ccc(N2C(=O)SC(N(CC(=O)O)c3ccccc3)C2=O)cc1` (stereo not given) the survival was 112%.
`CC(=O)Nc1cc(C(=O)NCc2ccc(C)cc2)ccc1S(=O)(=O)c1ccc(Cl)cc1` was tested, and the survival was 85%.
`CCN(C(=O)CCS(=O)(=O)c1ccc2c(c1)oc(=O)n2C)c1ccc(OC)cc1` gave a survival of 70%.
`Cc1cc(C)c(NC(=O)Cn2nnc(-c3nc(-c4ccncc4)no3)c2N)c(C)c1` showed a survival of 71%.
In the case of `CC1CCN(c2nc(-c3ccc(C(C)(C)C)cc3)nc3ccccc23)CC1`, the survival is reported as 3% (active).
Compound `CCCn1c2ccccc2c2cnn(CC(=O)NCCc3ccc(S(N)(=O)=O)cc3)c(=O)c21` has a survival of 134%.
For `CCCOc1ccc(C(=O)Nc2sc3c(c2C(=O)OCC)CCCCC3)cc1`, the survival was 27%.
Compound `COc1ccc(CNS(=O)(=O)c2cc(Br)cc3c2N(C(C)=O)C(C)C3)cc1` (stereo not given) has a survival of 138%.
Work on `Cc1ccc(C)c(N2CCN(c3nc4ccc(C(=O)c5ccccc5)cc4n4cnnc34)CC2)c1` yielded a survival of 100%.
In the case of `CCn1cc(C(=O)Nc2cccc(Cl)c2)c2cc(OC)c(OC)cc2c1=O`, the survival is reported as 76%.
Work on `Cc1ccc(CN2CCC(CNC(=O)Nc3cccc(Cl)c3C)C2)cc1` (stereo not given) yielded a survival of 88%.
Compound `COc1ccc(-c2nc(SCC(=O)Nc3ccc4c(c3)OCCO4)c(-c3ccc(F)cc3)[nH]2)cc1OC` has a survival of 62%.
In the case of `COc1cccc(C(=O)Nc2cccc(OCc3cc(=O)n4cccc(C)c4n3)c2)c1`, the survival is reported as 134%.
With `COc1ccc2[nH]c(=O)c(CN(C(=O)c3cccc(Cl)c3)c3ccccc3OC)cc2c1` the survival was 81%.
For `COc1cccc(-c2ccc3c(N)c(C(=O)c4ccc(Br)cc4)sc3n2)c1`, the survival was 38%.
`Cc1ccc2oc(=O)c(-c3nc(-c4cccs4)no3)cc2c1` was tested, and the survival was 94%.
With `Nc1nc(Nc2ccccc2F)sc1C(=O)c1ccc(Cl)cc1` the survival was -7% (active).
In the case of `N#C/C(=C\c1ccccc1)C(=O)Nc1sc2c(c1C(N)=O)CCC2`, the survival is reported as 75%.
`COc1ccccc1NC(=O)C1=C(C)Nc2nc(SCc3ccccc3)nn2C1c1ccncc1` (stereo not given) gave a survival of 83%.
For `O=C(c1ccc(F)cc1)n1nc(-c2ccc(Cl)cc2)nc1NCc1ccco1`, the survival was 76%.
Work on `CC1CCc2c(sc(NC(=O)CCCOc3ccc(C(C)(C)C)cc3)c2C(N)=O)C1` (stereo not given) yielded a survival of 79%.
Work on `Cc1ccc(-n2nc3c(=O)n(C(C)C(=O)NCc4ccc(OC(C)C)cc4)nc(C)c3c2C)cc1` (stereo not given) yielded a survival of 93%.
`Cc1cccc(-c2nc(N3CCN(c4ccc(F)cc4)CC3)c3ccccc3n2)c1` showed a survival of 64%.
`O=C(CSCc1cnn(-c2ccccc2)c1-n1cccc1)NCc1cccc(Cl)c1` gave a survival of 91%.
`CCc1cccc(NC(=O)C(Cc2ccccc2)n2cccc2)c1` (stereo not given) was tested, and the survival was 12% (active).
In the case of `COc1cccc(NC(=O)N(Cc2cn(C)c3ccccc23)C2CCCCCC2)c1`, the survival is reported as 0% (active).
For `O=C(c1cccs1)c1cn(CCOc2ccc(Cl)cc2)c2ccccc12`, the survival was 80%.
Compound `Cc1nc2nc(NCc3cccc(Cl)c3)[nH]n2c(=O)c1Cc1ccccc1` has a survival of 85%.
`CC(=O)c1ccc(OC(=O)c2c(-c3ccccc3Cl)noc2C)cc1` gave a survival of 56%.
`O=C(CSc1ncc2c(n1)-c1cc(Cl)ccc1N(Cc1ccccc1)S2(=O)=O)NCCc1ccccc1` was tested, and the survival was 113%.
With `Cc1cc(C)n(-c2nc3ccccc3nc2Nc2ccc(C(C)C)cc2)n1` the survival was 5% (active).
Work on `O=c1[nH]c2ccc(NCc3ccc(-c4ccc(Cl)cc4)o3)cc2[nH]1` yielded a survival of 111%.
`COCCCNC(=O)c1cc2cc(S(=O)(=O)N3CCCCC3)ccc2n1C` showed a survival of 73%.
With `Oc1ccc(Nc2nc(-c3ccc(Cl)cc3)nc3ccccc23)cc1` the survival was 3% (active).
With `Cc1cccc(NC(=O)CCn2nc(C)c3c(C)n(-c4ccccc4)nc3c2=O)c1C` the survival was 65%.
For `COc1ccc(C(=O)Nc2ccc(-c3nnc4n3CCCCC4)cc2)cc1`, the survival was -3% (active).
For `COc1cccc(-c2nc3c(c(SCc4ccccc4)n2)Cc2c(CO)cnc(C)c2O3)c1`, the survival was 101%.
`COc1ccc(NC(=O)c2cc3c(=O)n(Cc4cccs4)ccc3nc2C)cc1` was tested, and the survival was 59%.
Work on `COc1ccc(C(=O)CC2(O)C(=O)N(CCc3ccccc3)c3ccc(Br)cc32)cc1OC` (stereo not given) yielded a survival of 65%.
With `COc1ccccc1CNC(=O)c1ccc2c(c1)N(Cc1cccc(Cl)c1)C(=O)c1ccccc1S2(=O)=O` the survival was 10% (active).
Work on `O=S(=O)(c1cccc(Cl)c1)c1nnn2c1nc(NC1CCCC1)c1sccc12` yielded a survival of 95%.
`N#Cc1nc(COc2cccc(Cl)c2)oc1NCCc1ccccc1` gave a survival of 19%.
For `CC(C)CCn1c(/C=C/c2ccccc2)nc2ccccc21`, the survival was -1% (active).
For `CCCc1cc(=O)[nH]c(SCc2nc(-c3ccccc3)no2)n1`, the survival was -2% (active).
